From PubChem
IMPase cell inh: cell-permeable inhibitors of inositol monophosphatase (IMPase) | P97697 | CHO-M1 cells, IP1 accumulation, HTRF TR-FRET ratio | inhibition (IP1 accumulation), % at 46.1 µM | 120,000 tested, under 10 active; active = well fitted curve in the direction sought with a large enough effect in the signal ratio, not every such curve was filed as active; inconclusive = small, poorly fitted or top-dose-only effect, or a change in a side signal; inactive = no such curve, though single readings can be large or run the other way; the % refers to the signal ratio;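 note: cells stimulated with carbachol in lithium chloride buffer; plate controls were DMSO basal wells for no effect and reference inhibitor wells for full effect; higher means more IMPase inhibition seen as more IP1 and lower FRET ratio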
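Measured: the HTRF emission ratio (665/620 nm) plus the 620 nm donor channel, each fitted to the Hill equation to give AC50. Cells were CHO-M1 given compounds up to 46 uM and a 30 min carbachol stimulation at 37C.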
IMPase Li cell: IMPase inhibition in cells with lithium potentiation. CHO-M1 cells, IP1 TR-FRET (IP-One), carbachol + lithium. Potency, µM (highest dose often 59.4 µM), for inactives: top-dose activity, negative = IMPase inhibition, usual class: inhibitors. 210,000 tested, 0.35% active. AID 1457;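 note: IP1 builds up when IMPase is blocked and the TR-FRET signal falls; potency is the fitted concentration of half-maximal effect; plate controls were basal vehicle for no effect and high inhibitor control for full effect; nearly all actives have a fitted effect of over 50% in size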
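CHO cells stably expressing M1 receptor (2000/well) were cultured 16–30 h, then exposed to compounds with a small lithium addition for 30 min at 37C. IP1 was measured by TR-FRET competition; AC50 from Hill fits.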
HPGD block: inhibitors of human 15-hydroxyprostaglandin dehydrogenase (HPGD) | Potency, µM, without a hit: top-dose activity change, negative = inhibition, hits mostly inhibitors | purified HPGD, NADH fluorescence kinetic, PGE2 substrate | 150,000 tested, 4.3% active | P15428; active = well fitted inhibition curve with a large enough effect, not every such curve was filed as active; inconclusive = small, poorly fitted or top-dose-only effect, or another doubt; inactive = no such curve, though single readings can be large or run the other way; note: potency is the fitted concentration of half-maximal effect
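20 nM HPGD preincubated 15 min at room temperature with compound in 50 mM Tris-HCl pH 8, 0.01% Tween 20. Started with 1 mM NAD+ and 30 uM prostaglandin E2; NADH fluorescence (360/450 nm) read 5 times over 30-s intervals, last minus first.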
PNC inhibitor: perinucleolar compartment assembly inhibition | PC3M PTB-GFP, PNC prevalence imaging, 16 h; stronger effect = lower value | activity change (PNC), negative = inhibition, % at 10 µM | 140,000 tested, 3.1% active | AID 2417;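 active = readout at or below -70, meaning at least 70% loss of cells showing the perinucleolar compartment, a nuclear body marking cancer cells; inconclusive = readout between -30 and a set limit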;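 note: plate controls were DMSO wells for no effect and camptothecin positive control wells for full effect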
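Compounds are pinned in duplicate onto adhered PC3M cells stably expressing GFP-tagged PTB and incubated 16 h at 37 C. Cells are then fixed, nuclei stained with Hoechst, and PNC-positive cells counted.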
15-hLO-2 inh: blocks human 15-lipoxygenase 2 activity. AID 881. 110,000 tested, 0.56% active. purified 15hLO-2, xylenol orange hydroperoxide absorbance. Potency, µM (doses to about 57.1 µM), inactives show at the highest dose activity change, negative = inhibition, hits mostly inhibitors. O15296; note: potency is the fitted concentration of half-maximal effect; nearly all actives have a fitted effect of over 60% in size
Target sequence (O15296 whole entry, looked up): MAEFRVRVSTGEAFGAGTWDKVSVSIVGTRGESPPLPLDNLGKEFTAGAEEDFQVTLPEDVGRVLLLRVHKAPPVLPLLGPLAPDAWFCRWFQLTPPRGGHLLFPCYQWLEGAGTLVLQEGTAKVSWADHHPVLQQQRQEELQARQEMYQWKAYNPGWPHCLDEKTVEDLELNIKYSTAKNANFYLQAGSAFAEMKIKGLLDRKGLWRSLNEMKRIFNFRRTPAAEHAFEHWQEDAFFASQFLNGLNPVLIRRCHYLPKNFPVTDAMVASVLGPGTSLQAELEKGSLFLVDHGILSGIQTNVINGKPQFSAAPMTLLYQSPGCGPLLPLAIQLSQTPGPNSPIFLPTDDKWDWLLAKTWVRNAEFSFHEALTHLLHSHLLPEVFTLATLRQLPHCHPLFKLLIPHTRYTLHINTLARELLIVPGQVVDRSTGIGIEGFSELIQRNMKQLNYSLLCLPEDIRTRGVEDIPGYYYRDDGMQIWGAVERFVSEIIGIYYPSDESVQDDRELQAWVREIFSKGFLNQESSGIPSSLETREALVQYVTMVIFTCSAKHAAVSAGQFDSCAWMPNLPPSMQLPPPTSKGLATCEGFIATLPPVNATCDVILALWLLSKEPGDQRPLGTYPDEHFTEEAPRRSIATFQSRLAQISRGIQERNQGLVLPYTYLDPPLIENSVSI
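Screening format was qHTS against 50 nM purified 15hLO-2 in Hepes pH 7.5 with detergent. Activity follows hydroperoxide formation from 45 uM arachidonic acid, measured as 573:405 nm absorbance ratio of the ferric-xylenol orange complex.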
ALOX12 inhib: blocks human 12-lipoxygenase activity; P18054; purified 12-hLO, xylenol orange hydroperoxide absorbance; Potency, µM (top dose mostly 57.1 µM), inactives show at the highest dose activity change, negative = inhibition, usual class: inhibitors; 150,000 tested, 0.12% active; AID 1452; note: potency is the fitted concentration of half-maximal effect; nearly all actives have a fitted effect of over 55% in size
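150 nM 12hLO, 25 mM Hepes pH 7.0 + 0.01% Triton X-100; cpd preinc 15 min RT; 40 uM arachidonic acid, 30 min RT; Fe-XO 30 min; A573/A405 ratio as read-out.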
An asterisk follows results filed as active; ? = inconclusive; · = no result shown; [ ] = another dose, or the depositor's remark. Compounds with a hit are over-represented: about 5.3% of the library has one in this group of screens. Unless noted, calls come from the whole dose curve; as a rule, active = well fitted curve in the direction sought with a large enough effect; inconclusive = small, poorly fitted or top-dose-only effect, or another doubt; inactive = no such curve, though single readings can be large; an effect the other way counts as inactive or inconclusive. Unless noted, % is set by controls: 0 for no effect and ±100 for the full control effect.

SMILES	IMPase cell inh	IMPase Li cell	HPGD block	PNC inhibitor	15-hLO-2 inh	ALOX12 inhib
CN1CCN(c2ncc3nc(-c4ccccc4)c(=O)n(-c4ccccc4)c3n2)CC1	·	7.7%	?	·	25.1%	-2.9%
CC(C)C1Nc2ccc(C(=O)O)cc2C2C=CCC21 (stereo not drawn)	·	10.0%	·	·	·	·
Cc1ccc(/C(O)=C2\C(=O)C(=O)N(c3cc(C)on3)C2c2cccc(Br)c2)cc1 (stereo not drawn)	-9.6	?	-16.1%	-6.3	31.9%	4.9%
COc1ccccc1Nc1ccc([N+](=O)[O-])cc1N	·	7.8%	-11.3%	9.4	·	-7.1%
CC(C)=C1C2CCC1C1C(=O)N(c3nc(-c4ccccc4)c(C)s3)C(=O)C21 (stereo not drawn)	13.1	19.0%	-14.8%	41.6	·	-2.7%
O=C(NC(=S)Nc1ccc2oc(-c3ccncc3)nc2c1)c1ccccc1F	·	5.62µM*	·	·	·	·
CS(=O)(=O)Nc1ccc(S(=O)(=O)N2CCCC2)cc1	·	4.0%	·	·	·	·
COc1ccc(NC(=O)Nc2cc(C)ccc2OC)cc1	5.5	-1.3%[38.3 µM]	-16.3%	-82.3*	0.9%[2.29 µM]	1.4%
Cc1ccc(N2CC(C(=O)NCc3cccnc3)CC2=O)cc1 (stereo not drawn)	3.8	10.0%[38.3 µM]	-10.4%	-25.3	2.6%	-7.9%
O=C(NCCc1cccs1)C1CC(c2c(Cl)cccc2Cl)=NO1 (stereo not drawn)	7.9	-4.8%[38.3 µM]	14.1µM*	?	-5.1%	2.1%
Fc1ccc(CNCc2ccccc2C(F)(F)F)cc1	·	-2.8%	-6.8%	-113.8*	·	1.1%
Cc1ccc(OCC(=O)NC(=S)Nc2ccc3c4c(cccc24)CC3)cc1	·	11.2µM*	-11.5%	-11.9	·	-3.9%
COc1ccc(CN(C(=O)c2cc3ccccc3oc2=O)C2CCS(=O)(=O)C2)cc1OC (stereo not drawn)	-4.8	·	·	·	·	·
NS(=O)(=O)c1ccc(CCNC(=O)/C=C/c2ccccc2[N+](=O)[O-])cc1	·	0.5%	·	·	·	·
CC(=O)Nc1nc2ccccc2n1CCOc1ccccc1	7.9	23.0%[38.3 µM]	-15.0%	-0.2	6.2%	-2.6%
COc1ccc(N(CC(=O)NC2CCCCC2)C(=O)CNC(=O)c2ccco2)cc1OC	8.7	8.9%	-18.3%	-100.0*	·	-1.2%
COC(=O)c1ccc(C(NC(=O)OCc2ccccc2)/C(=C/[C@@H](C)C(=O)NCc2nc3ccccc3s2)c2cccnc2)cc1 (stereo partly drawn)	·	4.9%	-8.6%	·	48.5%	-2.5%
COc1ccccc1CNC(=O)C1CC(=O)N(c2ccc(C)c(C)c2)C1 (stereo not drawn)	-5.9	22.1%[38.3 µM]	-1.3%	-80.7*	7.3%	-0.3%
O=C(CSc1nc2ccccc2c(=O)n1Cc1ccc(C(=O)NC2CC2)cc1)NCc1ccco1	-0.4	26.2%[38.3 µM]	2.82µM*	-16.8	-18.8%	-4.1%
Cc1ccc(C[n+]2cccc(-c3ccccc3)c2)c(C)c1	·	14.5%	0.2%	37.1	·	1.6%
CC(=O)NCCc1cc2ccc(C)c(C)c2[nH]c1=O	1.0	-3.1%[38.3 µM]	?	-12.4	-0.4%	3.4%
S=C(NCCN1CCOCC1)N/N=C/c1c2ccccc2cc2ccccc12	-1.2	28.8%[38.3 µM]	-15.1%	-80.8*	?	-4.8%
Cc1ccc(NC(=O)COC(=O)CC2CCCC2)cc1Cl	·	-0.4%	·	·	·	·
COc1ccc(OC)c(C(=O)c2coc3ccc(O)cc23)c1	9.9	23.8%[38.3 µM]	31.6µM*	27.1	-2.6%	-16.4%
CC1(C)CC(=O)C(C(C#Cc2ccccc2)C2=C(O)CC(C)(C)CC2=O)=C(O)C1	4.7	4.1%[38.3 µM]	7.94µM*	10.9	-18.8%	-7.4%
SMILES	IMPase cell inh	IMPase Li cell	HPGD block	PNC inhibitor	15-hLO-2 inh	ALOX12 inhib
Cc1ccc(-n2c(C)cc3c2CC(C)(C)CC3=O)cc1C	2.2	-4.8%[38.3 µM]	-4.3%	-85.2*	1.3%	-4.6%
COCCNC(=O)c1nn2cccnc2c1Cl	0.6	19.2%[38.3 µM]	?	-8.5	-3.4%	-1.8%
CCOC(=O)c1c(C)nc2sc3c(c2c1-c1ccc(OC)cc1)NC(c1ccccc1)NC3=O (stereo not drawn)	-0.9	?	120.8%	-83.2*	-5.8%	-8.1%
Cc1nn(C)cc1/C=N/NC(=S)Nc1ccccc1	-2.8	-11.5%[38.3 µM]	28.2µM*	-0.5	-16.6%	-23.4%
COc1cc(/C=C2/C(=O)c3cccc([N+](=O)[O-])c3C2=O)c(Br)cc1O	·	24.4%	1.41µM*	0.8	·	-27.0%
Cc1nnc(SCC(=O)Nc2sc3c(c2C(N)=O)CCCC3)[nH]c1=O	0.0	-4.3%[38.3 µM]	-13.2%	59.9	-16.6%	-1.7%
O=C1CC(Sc2ncccn2)C(=O)N1c1ccccc1 (stereo not drawn)	-1.5	18.1%[38.3 µM]	-9.6%	?	0.2%	0.0%
COC(=O)c1ccc(C(/C=C/[C@@H](C)C(=O)N(C)Cc2ccccc2)NC(=O)OCc2ccccc2)cc1 (stereo partly drawn)	·	4.1%	-14.0%	·	3.0%	-0.7%
Cc1nc(SCC(=O)c2ccc(F)cc2)n[nH]1	-11.4	5.4%[38.3 µM]	10µM*	?	-11.8%	?
COc1ccc(NC(=O)CSc2nc3ccccc3c3nc4ccccc4n23)cc1	·	-9.8%	-25.0%	34.1	·	-0.8%
CCn1nnc(NC(=O)c2cccnc2)n1	-1.6	-11.9%[38.3 µM]	25.1µM*	24.0	4.7%	-10.7%
CCN(CC)CCCNc1nc(-c2ccccc2)nc2ccccc12	-6.3	10.4%	-13.0%	-100.0*	·	15.7%
CC(C)(C)NC(=O)/C(=C\C=C\c1ccccc1)NC(=O)c1ccc([N+](=O)[O-])cc1	-4.9	1.7%	-11.9%	?	·	-1.3%
CCNc1ncc2nc(-c3ccccc3)c(=O)n(CCOC)c2n1	·	-4.3%	·	·	-4.0%	·
Cc1cc2nc(-c3ccc(SCc4ccccn4)nc3)[nH]c2cc1C	·	12.0%	·	·	·	·
O=C(NNC(=S)NCc1ccc(Cl)cc1)c1ccc2c(c1)OCO2	·	1.8%	·	·	·	·
Cc1ccc(C(=O)NC(=S)Nc2nc(-c3cccc([N+](=O)[O-])c3)cs2)c(Cl)c1	·	9.1%	·	·	·	·
Cc1ccc(-n2c3c(c(=O)[nH]c2=O)C(NC(=O)C(C)(C)C)(C(F)(F)F)C(=O)N3)cc1 (stereo not drawn)	-10.0	·	·	·	·	·
Cc1csc(NC(=O)c2cc(C)oc2C)n1	2.0	-7.2%[38.3 µM]	17.8µM*	-11.3	1.2%	-6.5%
Cc1nn(-c2cc(N3CCCCCC3)ccc2[N+](=O)[O-])c(=O)c2ccccc12	5.4	10.8%[38.3 µM]	-9.0%	55.2	-27.7%	1.2%
O=C(CSc1nnc2scc(-c3ccc(Cl)cc3)n12)NCc1ccc2c(c1)OCO2	11.1	14.2%[38.3 µM]	-6.7%	-85.5*	-6.6%	-3.3%
Cc1nc(C)c(C(=O)NCc2ccccc2Cl)o1	-5.0	1.7%[38.3 µM]	25.1µM*	-14.4	-11.6%	-2.0%
Cc1cc(NC(=O)CSc2nc(C(C)C)nc3ccccc23)no1	-14.1	12.6µM*	-19.3%	-26.5	1.2%	0.5%
Cn1cccc1/C=C1\SC(=S)N(CC(=O)O)C1=O	·	12.9%	28.2µM*	42.1	·	-11.8%
O=C(/C=C/c1ccccc1)Nc1nnc(-c2ccco2)o1	·	5.1%	·	·	·	·
